Among the test systems are T-47D breast; BT-549 breast; MDA-MB-435 melanoma; SW-620 colon; MCF7 breast; HCT-116 colon; HCC-2998 colon; KM12 colon.
Assay in all cases: NCI-60 one-dose screen, 48 h (100 = growth as untreated, 0 = no growth, -100 = all killed)
What all share (conditions): 10 µM unless noted

About 83,000 compounds went through this panel and 20% of them were active in at least one assay; those are over-represented in the sample as a whole.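 Cell lines were cultured in 96-well plates, exposed to a single compound concentration, and assessed for percent growth 48 hours later.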 A number with no mark means an inactive call. Active and inactive are the calls of the source. The calls were made as follows: active = growth percent below 10; inactive = the rest.

Take `COc1cc(/C=C/c2cc(/C=C/c3ccc(O)c(OC)c3)n(-c3c(Cl)cccc3Cl)c(=O)n2)ccc1O`: the growth is 24.1% in the assay on T-47D breast; 15.2% in the assay on BT-549 breast; 4.57% (active) in the assay with MDA-MB-435 melanoma; 10.4% in the assay with SW-620 colon; 13.7% in the assay with MCF7 breast; 4.63% (active) in the assay on HCT-116 colon. Also, the figures for the growth in the assay on HCC-2998 colon and in the assay with KM12 colon were 41.8% and 12.1%, respectively.
In the case of `COc1ccc(S(=O)(=O)N2CCCCCC2)cc1NC(=O)c1[nH]c(C)c2c1CCCCC2=O`, the growth in the assay on T-47D breast was 9.29% (active); with BT-549 breast, 42.2%; with MDA-MB-435 melanoma, 25.6%; in the assay with SW-620 colon it was 60.8%; with MCF7 breast, 17.9%; in the assay on HCT-116 colon, 23.8%. For the same compound, the growth was 20.2% with HCC-2998 colon and 32.8% in the assay with KM12 colon.
For the compound `COc1ccc(-n2nc(C)c3c(Nc4ccc(NC(=O)Nc5cccc(C(F)(F)F)c5)cc4)ncnc32)cc1`, the growth was -13.9% (active) in the assay with T-47D breast; 25.2% in the assay with BT-549 breast; 6.96% (active) with MDA-MB-435 melanoma; 12.4% with SW-620 colon; 2.15% (active) in the assay with MCF7 breast; 1.52% (active) in the assay with HCT-116 colon. The growth in the assay on HCC-2998 colon is 14.1%; with KM12 colon it was 2.78% (active).
For the compound `CC[C@]1(O)C[C@@H]2CN(CCc3c([nH]c4ccccc34)[C@@](C(=O)OC)(c3cc4c(cc3OC)N(C)[C@H]3[C@@](O)(C(N)=O)[C@H](O)[C@]5(CC)[C@@H]6C[C@@H]6CN6CC[C@]43[C@@H]65)C2)C1`, the growth in the assay on T-47D breast is 92.9%; in the assay with BT-549 breast, 11.5%; in the assay with MDA-MB-435 melanoma, -40% (active); in the assay with SW-620 colon, 26.7%; in the assay with MCF7 breast it was 18.9%; in the assay with HCT-116 colon, 6.89% (active). Also, the growth in the assay with HCC-2998 colon is 24.9%; in the assay on KM12 colon, 11.9%.
Regarding `C=C(C)[C@@H]1CC[C@]2(C(=O)OC)CC[C@]3(C)[C@H](CC[C@@H]4[C@@]5(C)C/C(=C/c6ccc(OC)cc6)C(=O)C(C)(C)[C@@H]5CC[C@]43C)[C@@H]12`, the growth in the assay with T-47D breast is 101%; in the assay with BT-549 breast it was 96.6%; in the assay on MDA-MB-435 melanoma it was 72.1%; with SW-620 colon, 62.5%; with MCF7 breast, 49.1%; with HCT-116 colon it was 41.8%. Also, the results for the growth in the assay with HCC-2998 colon and in the assay on KM12 colon were 92.4% and 94.3%, respectively.
With `CC(=O)NCC1c2c(n(C)c3c(Cl)c(Cl)ccc23)C(=O)NC1(C)C` (configuration not stated), the growth with T-47D breast is 98.5%; in the assay on BT-549 breast, 102%; in the assay with MDA-MB-435 melanoma, 96.4%; with SW-620 colon it was 113%; in the assay on MCF7 breast, 92.1%; in the assay with HCT-116 colon it was 94.8%. In addition, the growth is 93% in the assay on HCC-2998 colon and 118% with KM12 colon.
As to `COc1cc(/C=C/C(=O)Nc2cccnc2Nc2ccc(F)cc2)cc(OC)c1OC`, the growth in the assay with T-47D breast was 93.3%; in the assay with BT-549 breast it was 92.3%; with MDA-MB-435 melanoma it was 97.4%; in the assay on SW-620 colon, 106%; in the assay with MCF7 breast, 88.3%; in the assay with HCT-116 colon, 96.3%. Further, the growth in the assay with HCC-2998 colon is 109%; in the assay with KM12 colon it was 96.8%.
Turning to `C#Cc1cccc(NC(=O)c2ccccc2NC(=O)CCl)c1`, the growth is 77.7% [8.25 µM] in the assay on T-47D breast; 61.6% [8.25 µM] in the assay on BT-549 breast; 89.9% [8.25 µM] in the assay on MDA-MB-435 melanoma; 79.5% [8.25 µM] in the assay with SW-620 colon; 67.9% [8.25 µM] in the assay on MCF7 breast; 49.4% [8.25 µM] in the assay with HCT-116 colon. The growth in the assay with HCC-2998 colon is 99.2% [8.25 µM]; in the assay on KM12 colon, 99.7% [8.25 µM].
Consider `NC(N)=N/N=C(/c1ccccc1)c1ccc(F)cc1`, for which the growth with T-47D breast is 51.2%; in the assay with BT-549 breast, 14.7%; with MDA-MB-435 melanoma, -19.2% (active); with SW-620 colon it was 28.8%; in the assay on MCF7 breast it was 12.3%; in the assay with HCT-116 colon it was 2.71% (active). For the same compound, the growth is -43.7% (active) in the assay with HCC-2998 colon and -7.82% (active) in the assay with KM12 colon.
Take `FC(F)(F)Oc1ccc2nc3nc4ccc[nH]c4cc3c2c1`: the growth with T-47D breast was 41.3%; with BT-549 breast, 84.4%; with MDA-MB-435 melanoma, 89.2%; in the assay on SW-620 colon, 86.8%; with MCF7 breast it was 16.8%; in the assay on HCT-116 colon, 81.4%. For the same compound, the growth in the assay on HCC-2998 colon is 96.8%; in the assay with KM12 colon it was 72.8%.
Regarding `COc1cccc(-c2nn(C(C)(C)C)cc2-c2ccnc(NCCCNS(=O)(=O)c3cccc4ccccc34)c2)c1`, the growth in the assay with T-47D breast was 102%; with BT-549 breast, 108%; with MDA-MB-435 melanoma, 102%; in the assay on SW-620 colon, 106%; in the assay with MCF7 breast, 98.6%; in the assay on HCT-116 colon, 98.7%. In addition, the growth with HCC-2998 colon is 114%; in the assay with KM12 colon, 99.5%.
With `CCOC(=O)n1cc(-c2nonc2-c2cn(C)c3ncccc23)c2cc(F)ccc21`, the growth was 10.4% in the assay on T-47D breast; 93.1% in the assay on BT-549 breast; 94.7% in the assay on MDA-MB-435 melanoma; 89.5% with SW-620 colon; 27.2% in the assay with MCF7 breast; 69.5% in the assay on HCT-116 colon. Further, the growth in the assay with HCC-2998 colon was 86.4%; in the assay with KM12 colon, 73.5%.
Regarding `Cc1c(/C=C/[N+](=O)[O-])ccc2c1[nH]c1ccccc12`, the growth is 78.1% in the assay on T-47D breast; 59.2% in the assay on BT-549 breast; -11.2% (active) in the assay with MDA-MB-435 melanoma; 77.7% in the assay on SW-620 colon; -11.9% (active) with MCF7 breast; -97.8% (active) in the assay on HCT-116 colon. For the same compound, the growth in the assay with HCC-2998 colon is -30.7% (active); with KM12 colon, 52.4%.
As to `O=S(=O)(Nc1ccc(NS(=O)(=O)c2ccccc2)c(Cl)c1)c1ccccc1`, the growth in the assay on T-47D breast is 106%; in the assay with BT-549 breast it was 105%; in the assay on MDA-MB-435 melanoma it was 107%; in the assay with SW-620 colon, 99.1%; in the assay on MCF7 breast, 91.6%; in the assay on HCT-116 colon, 97.6%. Moreover, the growth with HCC-2998 colon and in the assay on KM12 colon was 104% each time.
